Our source for the Potency and outcome values is PubChem BioAssay (Tox21).

SMILES strings stand for the structures. Several values for one entry are separate records, joined by “and”; a condition that tells them apart may be missing. Equal values may be shown once. Results filed as inconclusive are left out. Activity calls are given as the source filed them. Unless noted, the call rests on the fitted dose curve; in most records, active means well fitted curve in the direction sought with a large enough effect in the repeat runs; inconclusive means weak or mixed curves; inactive means no such curve, though single readings can be large; an effect the other way counts as inactive or inconclusive.

Assay [1] can be described thus: qHTS assay to identify small molecule HDAC inhibitors (AID 1259364).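 Further: wild-type HCT-116 cells with endogenous class I/II HDAC activity; top concentration of the series differs between compounds; nearly all actives have a fitted effect of over 45% in size.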 A digest of the protocol: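 HCT-116 wt cells, 1,500/well, overnight attach. Compounds (DMSO) 2 h, 37 °C. HDAC-Glo I/II, 30 min RT. Luminescence.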
(In qHTS, concentration-response curves come from the screen itself.)

Assay [2] can be described thus: qHTS assay to identify small molecule HDAC inhibitors - cell viability counter screen (AID 1259365). Further: series mostly up to about 92 µM; nearly all actives have a fitted effect of over 50% in size. A digest of the protocol: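 To flag cytotoxic hits, 1,500 wild-type HCT-116 cells per well, plated the day before, receive test compounds for 2hr at 37 C before CellTiter-Glo reagent and a luminescence read.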
Assay [3] in a line: qHTS assay to identify small molecule agonists of the sonic hedgehog signaling (Shh) pathway - cell viability counter screen (AID 1259366). Further: nearly all actives have a fitted effect of over 50% in size. Further: potency means the concentration at half of the fitted maximal effect. A digest of the protocol: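 Fluorescence from CellTiter-Fluor reports live cells in this counter screen. NIH/3T3-derived Gli1-Luc reporter cells receive test compounds for 24hr at 37C; reagent goes in at 23hr.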
Assay [4] is described as follows: qHTS assay to identify small molecule antagonists of the sonic hedgehog signaling (Shh) pathway - cell viability counter screen (AID 1259367). Further: nearly all actives have a fitted effect of over 55% in size. Further: potency means the concentration at half of the fitted maximal effect. A digest of the protocol:
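Conditioned medium drove Shh signaling in 3T3 Gli1-Luc cells exposed to compounds at 37C and 5% CO2. Viability was determined from CellTiter-Fluor fluorescence, with reagent incubated 1 hr after 23 hr of treatment.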

A short description of assay [5]: qHTS assay to identify small molecule agonists of the sonic hedgehog signaling (Shh) pathway (AID 1259368; calls by dose curve;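 further: NIH/3T3-derived 3T3Gli1-Luc cells carrying a stable Gli1-driven firefly luciferase reporter; series mostly up to about 92 µM; nearly all actives have a fitted effect of over 15% in size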). A digest of the protocol: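 Following a 24 hr incubation with DMSO-dissolved compounds at 37 C, 5% CO2, Gli1-Luc NIH/3T3-derived cells received luciferase reagent for 30 min at room temperature prior to luminescence measurement.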
A short description of assay [6]: qHTS assay to identify small molecule antagonists of the sonic hedgehog signaling (Shh) pathway (AID 1259369; calls by dose curve; further: nearly all actives have a fitted effect of over 45% in size). A digest of the protocol:
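Read-out is luminescence from a firefly luciferase gene controlled by the Gli1 response element, in 3T3Gli1-Luc cells pre-incubated 4hr then exposed to compounds and conditioned medium for 24hr.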

For assay [7], the target named is Estrogen receptor beta (Homo sapiens) (UniProt Q92731). Put plainly: qHTS assay to identify small molecule agonists of the estrogen receptor beta (ER-beta) signaling pathway (AID 1259377; active means well fitted activation curve with a large enough effect in the signal ratio in the repeat runs, not every such curve was filed as active; the % refers to the signal ratio). A digest of the protocol: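 Screening used GripTite ER-beta-UAS-bla cells held in 2% charcoal-stripped FBS medium. After overnight (16 hr) compound incubation at 37C, beta-lactamase activity was detected with a FRET substrate by fluorescence.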

Assay [8] in a line: qHTS assay to identify small molecule agonists of the androgen receptor (AR) signaling pathway in the presence of an antagonist - cell viability counter screen (AID 1259379).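 Further: MDA-kb2 human breast cancer cells carrying an MMTV luciferase reporter; series mostly up to about 92 µM; nearly all actives have a fitted effect of over 25% in size.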 A digest of the protocol:
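Each compound was tested at 15 concentrations on MDA-kb2 cells in the presence of 3.0uM nilutamide. Viability was measured by CellTiter-Fluor fluorescence after a 16 hr incubation at 37C in a CO2-free atmosphere.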

Assay [9] in a line: qHTS assay to identify small molecule agonists of the estrogen receptor beta (ER-beta) signaling pathway - cell viability counter screen (AID 1259380). Further: nearly all actives have a fitted effect of over 30% in size. A digest of the protocol:
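Compounds dissolved in DMSO were pin-transferred onto ER-beta-UAS-bla HEK293T cells that had settled 6 hr, and exposure ran 16 hr at 37C. Following the reporter read, CellTiter-Glo luminescence after 30 min at room temperature indicated cytotoxicity.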

For assay [10], the target named is Androgen receptor (Homo sapiens) (UniProt P10275). Put plainly: qHTS assay to identify small molecule agonists of the androgen receptor (AR) signaling pathway in the presence of an antagonist (AID 1259381; calls by dose curve; further: nearly all actives have a fitted effect of over 15% in size). A digest of the protocol: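 Plated MDA-kb2 cells (3,000/well) were pre-incubated 5hr, given nilutamide (3.0uM final) or buffer, then dosed with compounds in DMSO at 15 concentrations. Luciferase activity was quantified by luminescence after 16hr at 37C.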

The nature of assay [11]: qHTS assay to identify small molecule antagonists of the estrogen receptor beta (ER-beta) signaling pathway - cell viability counter screen (AID 1259382). Further: series mostly up to about 92 µM; nearly all actives have a fitted effect of over 55% in size. A digest of the protocol:
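CellTiter-Glo ATP luminescence measured after the LiveBLAzer read in the same wells; ER-beta-UAS-bla HEK293T cells, 16 hr compound treatment with 1nM 17-beta-estradiol agonist at 37C, 5% CO2.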

Assay [12] can be described thus: qHTS assay to identify small molecule agonists or antagonists of the thyroid stimulating hormone receptor (TSHR) signaling pathway - wild type cell line counter screen (AID 1259384; calls by dose curve). A digest of the protocol:
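Wild-type HEK293 cells were plated 18 h at 37 C/5% CO2, pin-dosed with compound plus Ro20-1724 medium, held 30 min at room temperature, then given cAMP-d2 and anti-cAMP-cryptate; fluorescence was read after 1 h. Fifteen concentrations, triplicate.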

For assay [13], the target named is Thyrotropin receptor (Homo sapiens) (UniProt P16473). Put plainly: qHTS assay to identify small molecule antagonists of the thyroid stimulating hormone receptor (TSHR) signaling pathway (AID 1259385; calls by dose curve; further: nearly all actives have a fitted effect of over 20% in size). A digest of the protocol:
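TSHR-HEK293 cells were plated and held 18 h at 37C/5% CO2, then given compound plus Ro20-1724 and stimulated with TSH at 1.5 ng/mL final. After 30 min at room temperature, cAMP was detected with cAMP-d2/anti-cAMP-cryptate (1 h) by fluorescence.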

Assay [14] in a line: qHTS assay to identify small molecule agonists of the estrogen receptor alpha (ER-alpha) signaling pathway in the presence of an antagonist - cell viability counter screen (AID 1259386).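 Further: series mostly up to about 92 µM; cells exposed to compounds for 22 h at 37 °C before the viability read; nearly all actives have a fitted effect of over 30% in size.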 A digest of the protocol:
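Using estrogen-depleted VM7Luc4E2 cells, the 15-concentration compound series was applied together with 10.0nM ICI-182,780 and incubated 22hr at 37C/5% CO2. Cell viability was then scored by CellTiter-Fluor.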

For assay [15], the target named is Progesterone receptor (Homo sapiens) (UniProt P06401). The assay can be described thus: qHTS assay to identify small molecule agonists of the progesterone receptor (PR) signaling pathway (AID 1346784; calls by dose curve; further: nearly all actives have a fitted effect of over 30% in size). A digest of the protocol:
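Seed PR-UAS-bla HEK 293T cells (2% charcoal-stripped FBS), incubate 6 hr at 37C; add compounds in DMSO, 16 hr at 37C; add LiveBLAzer B/G substrate, 2 hr RT; read fluorescence intensity.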

Assay [16] shares this target. Put plainly: qHTS assay to identify small molecule antagonists of the progesterone receptor (PR) signaling pathway (AID 1346795; active means well fitted inhibition curve with a large enough effect in the signal ratio in the repeat runs, not every such curve was filed as active; the % refers to the signal ratio; further: potency means the concentration at half of the fitted maximal effect). A digest of the protocol:
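Screening used a GripTite HEK293T line with PR-responsive UAS-beta-lactamase. Cells were challenged with compound in the presence of 1 nM R5020 final for 16 hr at 37C; B/G FRET substrate, 2 hr room temperature, fluorescence.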

Assay [17] is described as follows: qHTS assay to identify small molecule phospholipidosis (PLD) inducers (AID 1259344; active means well fitted curve in the direction sought with a large enough effect; an effect the other way counts as inactive or inconclusive). A digest of the protocol:
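After 4 h attachment on collagen I, HepG2 cells were dosed with compound alongside LipidTOX Red, kept 24 h at 37 C, fixed, and imaged for lamellar phospholipid pits.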

Assay [18] concerns the target Estrogen receptor beta (Homo sapiens) (UniProt Q92731). The assay can be described thus: qHTS assay to identify small molecule antagonists of the estrogen receptor beta (ER-beta) signaling pathway (AID 1259378; active means well fitted inhibition curve with a large enough effect in the signal ratio in the repeat runs, not every such curve was filed as active; the % refers to the signal ratio). A digest of the protocol:
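ER-beta-UAS-bla HEK293T (GripTite) cells in 2% charcoal-stripped FBS medium were preincubated 6 hr at 37C, dosed with compound, then stimulated with 1 nM E2 (final) for 16 hr; beta-lactamase reporter read by B/G FRET fluorescence after 2 hr substrate loading.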

Assay [19] has as its target Estrogen receptor (Homo sapiens) (UniProt P03372). Put plainly: qHTS assay to identify small molecule agonists of the estrogen receptor alpha (ER-alpha) signaling pathway in the presence of an antagonist (AID 1259383; calls by dose curve; further: top concentration of the series differs between compounds; nearly all actives have a fitted effect of over 15% in size). A digest of the protocol:
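Luminescent ERE-luciferase reporter, VM7Luc4E2 cells (endogenous ER-alpha); 10.0nM ICI-182,780 final; 15-point compound titration; 22hr at 37C; ONE-Glo, 30min RT.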

Sequence of Estrogen receptor (Homo sapiens) (P03372 whole entry, looked up): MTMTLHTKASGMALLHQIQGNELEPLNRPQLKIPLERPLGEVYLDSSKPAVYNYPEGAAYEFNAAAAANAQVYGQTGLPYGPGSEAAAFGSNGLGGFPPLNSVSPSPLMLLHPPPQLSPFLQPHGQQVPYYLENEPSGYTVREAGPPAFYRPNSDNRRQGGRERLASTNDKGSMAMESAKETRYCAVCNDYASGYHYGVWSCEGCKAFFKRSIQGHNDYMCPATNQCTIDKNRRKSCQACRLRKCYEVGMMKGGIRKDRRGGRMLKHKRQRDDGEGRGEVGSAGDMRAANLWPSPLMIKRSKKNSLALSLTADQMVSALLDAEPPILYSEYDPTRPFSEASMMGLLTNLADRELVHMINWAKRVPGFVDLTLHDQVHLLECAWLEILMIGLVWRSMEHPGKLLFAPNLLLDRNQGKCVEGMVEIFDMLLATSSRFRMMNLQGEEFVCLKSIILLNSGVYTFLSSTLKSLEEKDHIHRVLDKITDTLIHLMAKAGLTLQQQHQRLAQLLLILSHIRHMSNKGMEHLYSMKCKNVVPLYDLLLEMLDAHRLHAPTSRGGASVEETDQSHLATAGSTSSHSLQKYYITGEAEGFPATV
Sequence of Androgen receptor (Homo sapiens) (P10275 whole entry, looked up): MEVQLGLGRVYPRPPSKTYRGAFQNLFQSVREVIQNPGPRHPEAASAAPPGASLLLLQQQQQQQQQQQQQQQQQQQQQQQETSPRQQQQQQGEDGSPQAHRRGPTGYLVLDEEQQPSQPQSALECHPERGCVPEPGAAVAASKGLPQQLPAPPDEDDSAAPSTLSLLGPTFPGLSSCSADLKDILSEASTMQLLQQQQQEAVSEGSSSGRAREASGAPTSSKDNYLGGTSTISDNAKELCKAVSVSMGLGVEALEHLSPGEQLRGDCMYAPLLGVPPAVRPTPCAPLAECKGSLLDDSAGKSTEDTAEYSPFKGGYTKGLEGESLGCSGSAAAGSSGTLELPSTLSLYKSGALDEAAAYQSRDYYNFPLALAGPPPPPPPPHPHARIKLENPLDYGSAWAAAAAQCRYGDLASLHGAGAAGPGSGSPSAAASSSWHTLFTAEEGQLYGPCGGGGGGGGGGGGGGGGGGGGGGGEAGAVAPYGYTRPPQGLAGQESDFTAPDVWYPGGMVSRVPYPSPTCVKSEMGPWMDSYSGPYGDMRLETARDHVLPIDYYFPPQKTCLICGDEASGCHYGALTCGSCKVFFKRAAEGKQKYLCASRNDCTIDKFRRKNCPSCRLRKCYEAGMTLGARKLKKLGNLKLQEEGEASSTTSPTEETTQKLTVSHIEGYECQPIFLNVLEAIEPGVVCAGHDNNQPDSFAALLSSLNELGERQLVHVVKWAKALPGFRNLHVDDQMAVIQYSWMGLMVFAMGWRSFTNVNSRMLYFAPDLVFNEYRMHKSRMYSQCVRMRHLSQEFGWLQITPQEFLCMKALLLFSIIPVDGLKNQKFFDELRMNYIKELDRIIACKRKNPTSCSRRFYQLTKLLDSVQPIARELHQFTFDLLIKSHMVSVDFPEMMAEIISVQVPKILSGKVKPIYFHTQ
Sequence of Thyrotropin receptor (Homo sapiens) (P16473 whole entry, looked up): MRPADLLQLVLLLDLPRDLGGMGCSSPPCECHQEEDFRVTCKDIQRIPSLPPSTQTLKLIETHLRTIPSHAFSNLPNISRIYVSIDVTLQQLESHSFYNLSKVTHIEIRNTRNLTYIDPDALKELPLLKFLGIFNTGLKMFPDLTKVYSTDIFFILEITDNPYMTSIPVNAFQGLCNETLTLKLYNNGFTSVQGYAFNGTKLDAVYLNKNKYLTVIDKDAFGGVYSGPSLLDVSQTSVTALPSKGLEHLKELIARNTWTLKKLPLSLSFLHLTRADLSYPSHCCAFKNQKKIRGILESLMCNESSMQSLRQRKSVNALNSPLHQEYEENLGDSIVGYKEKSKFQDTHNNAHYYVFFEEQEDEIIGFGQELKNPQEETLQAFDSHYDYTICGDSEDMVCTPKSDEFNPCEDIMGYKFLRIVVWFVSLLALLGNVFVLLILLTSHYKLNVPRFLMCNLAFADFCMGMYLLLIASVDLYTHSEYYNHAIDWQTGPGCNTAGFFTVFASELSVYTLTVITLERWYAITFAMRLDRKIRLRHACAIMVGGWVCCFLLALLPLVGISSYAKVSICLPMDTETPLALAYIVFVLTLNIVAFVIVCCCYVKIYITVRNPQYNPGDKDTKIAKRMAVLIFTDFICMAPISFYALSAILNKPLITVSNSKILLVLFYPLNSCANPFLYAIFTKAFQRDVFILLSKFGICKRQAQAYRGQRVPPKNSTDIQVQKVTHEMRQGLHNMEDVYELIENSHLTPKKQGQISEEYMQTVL
Sequence of Estrogen receptor beta (Homo sapiens) (Q92731 whole entry, looked up): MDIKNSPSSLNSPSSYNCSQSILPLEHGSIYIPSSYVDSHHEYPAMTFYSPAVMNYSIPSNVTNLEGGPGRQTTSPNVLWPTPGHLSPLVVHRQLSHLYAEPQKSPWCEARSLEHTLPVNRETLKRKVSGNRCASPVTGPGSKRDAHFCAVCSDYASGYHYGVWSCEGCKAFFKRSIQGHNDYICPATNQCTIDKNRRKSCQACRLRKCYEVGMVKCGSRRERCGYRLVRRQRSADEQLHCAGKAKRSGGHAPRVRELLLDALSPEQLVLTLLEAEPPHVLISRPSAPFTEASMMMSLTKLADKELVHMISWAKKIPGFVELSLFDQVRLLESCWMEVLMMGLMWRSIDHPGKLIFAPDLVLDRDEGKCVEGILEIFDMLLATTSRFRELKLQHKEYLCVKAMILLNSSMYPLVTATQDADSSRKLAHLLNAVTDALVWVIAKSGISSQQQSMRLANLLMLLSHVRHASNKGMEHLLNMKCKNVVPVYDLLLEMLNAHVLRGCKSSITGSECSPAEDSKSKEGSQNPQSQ
Sequence of Progesterone receptor (Homo sapiens) (P06401 whole entry, looked up): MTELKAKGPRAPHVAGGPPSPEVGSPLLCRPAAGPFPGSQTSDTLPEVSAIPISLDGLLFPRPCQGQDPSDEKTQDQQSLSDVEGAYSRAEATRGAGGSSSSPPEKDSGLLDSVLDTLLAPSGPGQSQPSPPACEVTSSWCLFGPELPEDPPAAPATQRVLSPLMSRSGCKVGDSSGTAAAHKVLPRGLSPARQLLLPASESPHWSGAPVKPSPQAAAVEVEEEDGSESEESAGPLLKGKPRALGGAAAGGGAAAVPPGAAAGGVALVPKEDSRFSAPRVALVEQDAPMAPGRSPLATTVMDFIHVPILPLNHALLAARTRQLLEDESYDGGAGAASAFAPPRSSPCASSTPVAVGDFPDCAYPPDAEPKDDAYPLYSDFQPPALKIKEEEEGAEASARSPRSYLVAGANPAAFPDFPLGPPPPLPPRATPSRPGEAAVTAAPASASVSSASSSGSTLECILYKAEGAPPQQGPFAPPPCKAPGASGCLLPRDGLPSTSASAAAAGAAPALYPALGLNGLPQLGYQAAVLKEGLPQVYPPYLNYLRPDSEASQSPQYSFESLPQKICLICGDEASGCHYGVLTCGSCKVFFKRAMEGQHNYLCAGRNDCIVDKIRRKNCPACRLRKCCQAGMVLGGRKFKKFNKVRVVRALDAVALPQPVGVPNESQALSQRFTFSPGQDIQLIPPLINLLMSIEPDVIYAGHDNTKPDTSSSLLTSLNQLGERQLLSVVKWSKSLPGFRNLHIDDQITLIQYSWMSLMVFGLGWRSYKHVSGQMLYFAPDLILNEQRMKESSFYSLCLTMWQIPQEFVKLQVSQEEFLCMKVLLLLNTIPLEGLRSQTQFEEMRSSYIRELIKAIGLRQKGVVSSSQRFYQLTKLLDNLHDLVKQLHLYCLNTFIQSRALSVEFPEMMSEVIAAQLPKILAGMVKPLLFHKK

As for `C[Si](O[Si](C)(C)C)O[Si](C)(C)C`, the Potency entry in assay [1], in [3], in [4], in assay [6], in [7] and in assay [8] was “inactive” throughout. Further, the Potency result in assay [9], in assay [10], in assay [11], in assay [13], in [14] and in assay [15] was “inactive” each time. Moreover, the Potency entry in assay [16] was “inactive”. Also, the outcome in [2], in assay [5] and in assay [12] was inactive.

With `O=c1[nH]c(=O)n([C@H]2CCCO2)cc1F`, the result in [17], in [2], in assay [5] and in assay [12] was inactive. Besides, the Potency result in assay [1], in assay [3], in assay [6], in assay [18], in [8] and in assay [9] was “inactive” throughout. The Potency result in assay [11], in [14], in assay [15] and in [16] was “inactive” in each case.

For `O=P(OC(CCl)CCl)(OC(CCl)CCl)OC(CCl)CCl`, the Potency entry in [1], in assay [6], in [7], in assay [8], in [9] and in assay [11] was “inactive” throughout. The Potency result in assay [19], in assay [13], in assay [14] and in assay [15] was “inactive” in each case. Besides, the result in assay [2], in [5] and in [12] was inactive. The Potency was 30.5 µM (active) in assay [3]; 30.5 µM (active) in assay [4]; 6.82 µM (active) and 7.7 µM (active) in assay [16].

Turning to `CCCCC(CC)COC(=O)C(C#N)=C(c1ccccc1)c1ccccc1` (stereo not drawn), the compound was classed as inactive in [17], in assay [2], in [5] and in assay [12]. Also, the Potency entry in assay [1], in assay [3], in [4], in assay [6], in [7] and in [8] was “inactive” in each case. For the same compound, the Potency entry in [9], in assay [11], in [14] and in [15] was “inactive” in each case. Further, the Potency in [16] is 8.63 µM (active).

In the case of `CC(C)(N)CO`, the Potency entry in assay [1], in assay [3], in assay [4], in assay [6], in [7] and in assay [8] was “inactive” throughout. Besides, the Potency entry in [9], in assay [11], in [19], in [13], in [14] and in assay [15] was “inactive” throughout. In addition, the Potency entry in assay [16] was “inactive”. In addition, the result in assay [2], in assay [5] and in [12] was inactive.

Consider `Cc1cnc(C(=O)NCCc2ccc(S(=O)(=O)NC(=O)NC3CCCCC3)cc2)cn1`, for which the outcome in [17], in assay [2], in [5] and in assay [12] was inactive. Also, the Potency entry in assay [1], in assay [3], in assay [6], in assay [18], in assay [8] and in assay [9] was “inactive” throughout. Also, the Potency result in assay [11], in assay [19], in assay [13], in [14] and in assay [15] was “inactive” throughout.

`OCCOCCOCCO`: the result in assay [17], in assay [2], in [5] and in assay [12] was inactive. The Potency entry in assay [1], in assay [3], in [6], in assay [7], in assay [8] and in assay [9] was “inactive” throughout. Moreover, the Potency entry in assay [10], in [11], in assay [19], in [13], in assay [14] and in [15] was “inactive” each time.

For the compound `N[C@@H](Cc1cc(I)c(Oc2cc(I)c(O)c(I)c2)c(I)c1)C(=O)O`, the outcome in [17], in assay [2], in assay [5] and in assay [12] was inactive. Besides, the Potency result in assay [1], in assay [3], in assay [4], in assay [6], in assay [7] and in assay [8] was “inactive” in each case. In addition, the Potency result in assay [9], in assay [11], in assay [14], in [15] and in assay [16] was “inactive” in each case.
